Records with an inconclusive call do not appear. Active and inactive are the calls of the source. Unless noted, the call rests on the fitted dose curve; in most records, active means well fitted curve in the direction sought with a large enough effect; inconclusive means small, poorly fitted or top-dose-only effect, or another doubt; inactive means no such curve, though single readings can be large; an effect the other way counts as inactive or inconclusive.
Columns and labels:
[1] = qHTS for Inhibitors of the Functional Ribonucleoprotein Complex (vRNP) of Lassa (LASV) Arenavirus: LASV Primary Screen - GLuc reporter signal (AID 1347082; calls by dose curve; tested in HEK293 reporter line; further: series mostly up to about 57 µM; nearly all actives have a fitted effect of over 60% in size)
[2] = qHTS for Inhibitors of the Functional Ribonucleoprotein Complex (vRNP) of Lassa (LASV) Arenavirus: Viability assay - alamar blue signal for LASV Primary Screen (AID 1347083; calls by dose curve; tested in HEK293 reporter line; further: series mostly up to about 57 µM; nearly all actives have a fitted effect of over 80% in size)
[3] = qHTS for Inhibitors of the Functional Ribonucleoprotein Complex (vRNP) of Lymphocytic Choriomeningitis Arenaviruses (LCMV): Viability assay - alamar blue signal for LCMV Primary Screen (AID 1347085; calls by dose curve; tested in HEK293 reporter line; further: series mostly up to about 57 µM; nearly all actives have a fitted effect of over 80% in size)
[4] = target: Nucleoprotein (Lymphocytic choriomeningitis virus (strain Armstrong)) (UniProt P09992); assay: qHTS for Inhibitors of the Functional Ribonucleoprotein Complex (vRNP) of Lymphocytic Choriomeningitis Arenaviruses (LCMV): LCMV Primary Screen - GLuc reporter signal (AID 1347086; calls by dose curve; further: series mostly up to about 57 µM; nearly all actives have a fitted effect of over 70% in size)
[5] = qHTS of pediatric cancer cell lines to identify multiple opportunities for drug repurposing: Primary screen for TC32 cells (AID 1347089); further: nearly all actives have a fitted effect of over 60% in size
Method in brief: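 Luminescent CellTiter-Glo read-out of metabolically active TC32 cells after 48 h compound exposure. Primary: MIPE 11-point, 0.78 nM–46 µM; NPC 8-point, 0.59 nM–46 µM. Confirmatory: 11-point dilutions.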

[6] = qHTS of pediatric cancer cell lines to identify multiple opportunities for drug repurposing: Primary screen for DAOY cells (AID 1347090); further: series mostly up to about 46 µM; nearly all actives have a fitted effect of over 55% in size
Method in brief: (§1)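 Viability measured as metabolically active cells via CellTiter-Glo luminescence following 48 hours of compound exposure, 11-point dilutions in confirmatory testing. 500-1,000 cells/well plated 5 hours before dosing; controls were DMSO and 2.3 µM bortezomib.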

[7] = qHTS of pediatric cancer cell lines to identify multiple opportunities for drug repurposing: Primary screen for A673 cells (AID 1347092); further: nearly all actives have a fitted effect of over 45% in size
Method in brief: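 A673 cells (500-1,000 cells/well in growth media) were pre-incubated 5 h at 37 degrees C, then exposed to compounds for 48 h. Viability was read as CellTiter-Glo luminescence; concentration-response curves came directly from the primary screen.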

[8] = qHTS of pediatric cancer cell lines to identify multiple opportunities for drug repurposing: Primary screen for SK-N-MC cells (AID 1347093); further: potency means the concentration at half of the fitted maximal effect
Method in brief: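 Metabolically active cells were quantified by ATP-dependent luminescence (CellTiter-Glo, 15 min at room temperature) following 48 h treatment. Cells had been plated at 500-1,000 per well and settled for 5 h beforehand.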

[9] = qHTS of pediatric cancer cell lines to identify multiple opportunities for drug repurposing: Primary screen for SJ-GBM2 cells (AID 1347091)
Method in brief: as §1

Measured: Potency

Sequence of Nucleoprotein (Lymphocytic choriomeningitis virus (strain Armstrong)) (P09992 whole entry, looked up): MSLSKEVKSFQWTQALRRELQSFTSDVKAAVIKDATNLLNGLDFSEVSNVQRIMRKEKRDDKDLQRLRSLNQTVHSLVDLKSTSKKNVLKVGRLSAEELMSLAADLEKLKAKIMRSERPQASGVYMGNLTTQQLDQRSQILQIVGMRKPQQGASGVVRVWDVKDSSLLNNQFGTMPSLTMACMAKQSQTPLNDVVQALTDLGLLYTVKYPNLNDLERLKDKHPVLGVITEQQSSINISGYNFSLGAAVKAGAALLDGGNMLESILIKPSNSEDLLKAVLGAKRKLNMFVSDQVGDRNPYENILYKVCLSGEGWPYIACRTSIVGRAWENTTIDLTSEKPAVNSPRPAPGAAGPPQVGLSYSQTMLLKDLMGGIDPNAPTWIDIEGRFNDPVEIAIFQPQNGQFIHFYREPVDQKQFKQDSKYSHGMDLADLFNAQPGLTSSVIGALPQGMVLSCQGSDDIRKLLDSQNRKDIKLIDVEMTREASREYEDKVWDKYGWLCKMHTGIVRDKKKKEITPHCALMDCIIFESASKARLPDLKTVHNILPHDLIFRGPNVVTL

COc1ccc2[nH]cc(CCN(C(C)C)C(C)C)c2c1
inactive: [1] | [2] | [3] | [4] | [5] | [6] | [7] | [8]

CC(CC(C#N)(c1ccccc1)c1ccccc1)N(C)C (configuration not stated)
inactive: [1] | [2] | [3] | [4] | [5] | [6] | [7]

CN1CCc2cc(Cl)c(O)cc2[C@H]2c3ccccc3CC[C@@H]21
inactive: [1] | [2] | [3] | [4] | [5] | [6] | [9] | [7] | [8]

C=CCOC(Cn1ccnc1)c1ccc(Cl)cc1Cl (configuration not stated)
inactive: [1] | [2] | [3] | [4] | [5] | [6] | [9] | [8]

CC(C)[N+](C)(CCC(C(N)=O)(c1ccccc1)c1ccccc1)C(C)C
inactive: [1] | [2] | [3] | [4] | [5] | [6] | [9] | [7] | [8]

C=CC[C@]1(O)CC[C@H]2[C@@H]3CCC4=CC(=O)CCC4=C3C=C[C@@]21C
inactive: [1] | [2] | [3] | [4] | [5] | [6] | [7]

CN1C[C@@H](NS(=O)(=O)N(C)C)C[C@@H]2c3cccc4c3c(cn4C)C[C@H]21
inactive: [1] | [2] | [3] | [4] | [5] | [6] | [7] | [8]

Cc1nnc2n1-c1sc(CCC(=O)N3CCOCC3)cc1C(c1ccccc1Cl)=NC2
inactive: [1] | [2] | [3] | [4] | [5] | [6] | [9] | [7] | [8]

CC(C)C(Br)C(=O)NC(N)=O (configuration not stated)
inactive: [1] | [2] | [3] | [4] | [5] | [6] | [7] | [8]

CN(C)CCc1c[nH]c2ccccc12
inactive: [1] | [2] | [3] | [4] | [5] | [6] | [7] | [8]

COP(=O)(OC)OC=C(Cl)Cl
inactive: [1] | [2] | [3] | [4] | [5] | [6] | [7] | [8]

CC1COC2(c3ccccc3Cl)c3cc(Cl)ccc3NC(=O)CN12 (configuration not stated)
inactive: [1] | [2] | [3] | [4] | [5] | [6] | [7] | [8]

COc1cc(N)c(Cl)cc1C(=O)NC1CN2CCC1CC2 (configuration not stated)
inactive: [1] | [2] | [3] | [4] | [5] | [6] | [7] | [8]

O=C(NC(=O)c1c(F)cccc1F)Nc1cc(Cl)c(OC(F)(F)C(F)C(F)(F)F)cc1Cl (configuration not stated)
inactive: [1] | [2] | [3] | [4] | [5] | [6] | [7] | [8]

CCNc1nc(Cl)nc(NCC)n1
inactive: [1] | [2] | [3] | [4] | [5] | [6] | [9] | [7] | [8]

CN1[C@@H]2CC[C@H]1CC(OC(=O)c1cc(Cl)cc(Cl)c1)C2 (some centres not stated)
inactive: [1] | [2] | [3] | [4] | [5] | [9]
active: [8] 1 nM

OC(O)C(Cl)(Cl)Cl
inactive: [1] | [2] | [3] | [4] | [5] | [6] | [7] | [8]

CCOC(=O)c1ccc(C#Cc2ccc3c(c2)C(C)(C)CCS3)nc1
inactive: [1] | [2] | [4]

CN(C)CCCOc1nn(Cc2ccccc2)c2ccccc12
inactive: [1] | [2] | [4]

COC(=O)C1=C(C)NC(C)=C(C(=O)OCCCN2CCC(c3ccccc3)(c3ccccc3)CC2)C1c1cccc([N+](=O)[O-])c1 (configuration not stated)
inactive: [1] | [2] | [4]

CC(C)(C)OC(=O)c1ncn2c1[C@@H]1CCCN1C(=O)c1c(Br)cccc1-2
inactive: [1] | [2] | [3] | [5] | [6] | [9] | [7] | [8]

CCN(Cc1ccc(Cl)nc1)/C(=C/[N+](=O)[O-])NC
inactive: [1] | [2] | [3] | [4] | [5] | [6] | [7] | [8]

Reference: PubChem BioAssay (NCATS)
